# Laboratory results reported in PubChem BioAssay.
# The source made the active and inactive calls. Unless noted, how the calls were made is not given here.
# Columns and labels:
# [1] = anti-His antibody binders, primary screen, artefact control for SMM control protein annotation, biochemical, small-molecule microarray, 635 nm fluorescence (AID 1128); details: anti-His Alexa647 antibody binding, higher = more signal;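 further: score merges feature fluorescence with signal-to-noise for each printed compound spot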
# [2] = test system: Human papillomavirus type 1a E7 protein (residues 1-88); assay: HPV1a E7 small-molecule binders, primary screen, biochemical, small-molecule microarray, residues 1-88, 635 nm (AID 1129); details: small-molecule microarray binding, fluorescence 635 nm; higher = more signal
# [3] = biological target: Focal adhesion kinase 1 (Homo sapiens) (UniProt Q05397); assay: small-molecule microarray binders of FAK, primary screen, biochemical, 635/667 nm fluorescence, BSA, DTT (AID 1130); details: PTK2 binding, 635 nm fluorescence, higher = more signal;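 further: composite of spot emission at 667 nm and signal to noise over triplicate slides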
# [4] = test system: Fibrinogen (Alexa647-labelled); assay: fibrinogen binders on compound microarrays, profiling panel, artefact control for SMM control-protein annotation, biochemical, small-molecule microarray, 635/667 nm fluorescence (AID 1131); details: fibrinogen-A647 binding fluorescence, higher = more signal;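 further: z-score merges 667 nm fluorescence with per-spot signal-to-noise over triplicate slides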
# [5] = biological target: Follistatin (Homo sapiens) (UniProt P19883); assay: follistatin binders on small-molecule microarrays, primary screen, biochemical, small-molecule microarray, 635/667 nm fluorescence (AID 1132); details: FST binding, 635 nm fluorescence, higher = more signal
# [6] = biological target: Fibroblast growth factor 2 (Homo sapiens) (UniProt P09038); assay: FGF2 binders on small-molecule microarrays, primary screen, biochemical, small-molecule microarray, 635/667 nm fluorescence (AID 1133); details: small-molecule microarray binding, FGF2, fluorescence 635/667; higher = more signal
# [7] = mitochondrial membrane potential change in A549 cells, profiling panel, cell-based, JC-1 fluorescence, basal, 24 h, 100 nL (AID 1138); details: higher = more signal;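 further: A549 lung adenocarcinoma cells under basal conditions with no added stimulus; test concentration not given here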
# Lefty1 = Lefty1 binders on small-molecule microarrays, primary screen, biochemical, small-molecule microarray, 635/667 nm fluorescence (AID 1139); details: small-molecule microarray binding, fluorescence 635/667; higher = more signal
# [8] = test system: wheat germ agglutinin (Triticum aestivum), Alexa647-labelled; assay: wheat germ agglutinin binders on compound microarrays, profiling panel, artefact control for SMM control-protein annotation, biochemical, small-molecule microarray, 635/667 nm fluorescence (AID 1140); details: WGA-A647 binding, 635 nm fluorescence, higher = more signal;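 further: score merges 667 nm feature emission with signal to noise over triplicate slides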
# [9] = biological target: Luciferin 4-monooxygenase (Photinus pyralis) (UniProt P08659); assay: firefly luciferase enzyme inhibitors, primary screen, biochemical, luminescence, purified enzyme, 2006 set (AID 1141); details: SteadyGlo luminescence, 30 min, higher = more signal, called active from +8 up or from −8 down;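 further: cell-free assay with purified firefly luciferase at 100 ng per well in PBS; test concentration not given here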
# [10] = test system: Wnt5a (protein binding on small-molecule microarray); assay: Wnt5a binders on small-molecule microarray, primary screen, biophysical, 635/667 nm fluorescence (AID 1142); details: 635 nm fluorescence, higher = more signal;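 further: fluorescence read at 667 nm with signal to noise per printed feature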
# [11] = cell viability in Huh7 cells, primary screen, cytotoxicity control for HCV replication inhibitor project, CellTiter-Glo luminescence, basal, 48 h (AID 1143); details: Huh7 HCV replicon, higher = more signal, called active from +8 up or from −8 down;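 further: Huh7 hepatoma cells carrying a hepatitis C replication reporter with no stimulus; test concentration not given here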
# [12] = P. aeruginosa biofilm formation inhibitors, primary screen, PAO1 strain, BacTiter-Glo luminescence, LB-PBS (AID 1144); details: 12 h, higher = more signal
# [13] = CREB reporter modulators without forskolin, primary screen, cell-based, PC12, CRE-LacZ reporter, unstimulated (AID 1145); details: no forskolin, luminescence, 4.5 h, higher = more signal, called active from +8 up or from −8 down
# [14] = CREB reporter modulators under forskolin, primary screen, cell-based, PC12, CRE-LacZ reporter, forskolin-stimulated (AID 1146); details: luminescence, 4.5 h, higher = more signal, called active from +8 up or from −8 down;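 further: PC12 cells with 6xCRE LacZ reporter stimulated by forskolin 10 µM; beta-galactosidase reporter signal reflecting CREB driven transcription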
# [15] = biological target: Streptavidin (Streptomyces avidinii) (UniProt P22629); assay: streptavidin binders on small-molecule microarray, primary screen, artefact control for SMM compound annotation, biophysical, 635/667 nm fluorescence (AID 1147); details: streptavidin binding, higher = more signal;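 further: signal reflects streptavidin binding to arrayed compounds as a control protein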
# [16] = small-molecule binders of probe aInhba, primary screen, biochemical, small-molecule microarray, 635/667 nm fluorescence (AID 1148); details: higher = more signal;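 further: score merges 667nm spot fluorescence with signal-to-noise for antibody binding to printed compounds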
# Torsin-1A (Homo sapiens) [17] = biological target: Torsin-1A (Homo sapiens) (UniProt O14656); assay: torsin A binders from cell lysate, primary screen, small-molecule microarray, wild-type, 635/667 nm (AID 1149); details: COS7 hTOR1A-WT lysate, 635 nm fluorescence, higher = more signal
# Torsin-1A (Homo sapiens) [18] = biological target: Torsin-1A (Homo sapiens) (UniProt O14656); assay: small-molecule binders of mutant TOR1A in lysate, primary screen, cell lysate, small-molecule microarray, COS7 lysate, 635/667 nm fluorescence (AID 1150); details: COS7 hTOR1A mutant lysate, 635 nm fluorescence, higher = more signal;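 further: score pools 667 nm emission and signal to noise measuring lysate protein binding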
# [19] = test system: Sonic hedgehog protein (Shh); assay: small-molecule binders of Shh protein, primary screen, biochemical, small-molecule microarray, 635/667 nm fluorescence (AID 1151); details: small-molecule microarray binding, 635 nm fluorescence; higher = more signal;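 further: Shh protein binding to compounds spotted on small-molecule microarray slides; score combines spot fluorescence intensity with signal-to-noise across triplicate slides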
# Sequence of Follistatin (Homo sapiens) (P19883 whole entry, looked up): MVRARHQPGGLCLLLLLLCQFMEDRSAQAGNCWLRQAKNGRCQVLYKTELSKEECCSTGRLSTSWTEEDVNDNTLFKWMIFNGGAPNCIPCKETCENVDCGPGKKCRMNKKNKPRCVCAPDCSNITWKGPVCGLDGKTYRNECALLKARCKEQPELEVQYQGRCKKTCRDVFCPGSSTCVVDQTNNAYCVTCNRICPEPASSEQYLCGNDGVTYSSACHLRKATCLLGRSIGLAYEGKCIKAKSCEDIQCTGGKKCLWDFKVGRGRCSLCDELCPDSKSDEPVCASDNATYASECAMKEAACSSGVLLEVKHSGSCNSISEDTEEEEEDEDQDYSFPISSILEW
# Sequence of Streptavidin (Streptomyces avidinii) (P22629 whole entry, looked up): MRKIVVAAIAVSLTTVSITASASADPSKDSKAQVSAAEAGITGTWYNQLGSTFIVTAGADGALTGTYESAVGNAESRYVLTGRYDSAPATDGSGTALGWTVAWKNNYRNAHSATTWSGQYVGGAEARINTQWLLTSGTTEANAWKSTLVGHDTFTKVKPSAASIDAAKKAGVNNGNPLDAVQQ
# Sequence of Focal adhesion kinase 1 (Homo sapiens) (Q05397 whole entry, looked up): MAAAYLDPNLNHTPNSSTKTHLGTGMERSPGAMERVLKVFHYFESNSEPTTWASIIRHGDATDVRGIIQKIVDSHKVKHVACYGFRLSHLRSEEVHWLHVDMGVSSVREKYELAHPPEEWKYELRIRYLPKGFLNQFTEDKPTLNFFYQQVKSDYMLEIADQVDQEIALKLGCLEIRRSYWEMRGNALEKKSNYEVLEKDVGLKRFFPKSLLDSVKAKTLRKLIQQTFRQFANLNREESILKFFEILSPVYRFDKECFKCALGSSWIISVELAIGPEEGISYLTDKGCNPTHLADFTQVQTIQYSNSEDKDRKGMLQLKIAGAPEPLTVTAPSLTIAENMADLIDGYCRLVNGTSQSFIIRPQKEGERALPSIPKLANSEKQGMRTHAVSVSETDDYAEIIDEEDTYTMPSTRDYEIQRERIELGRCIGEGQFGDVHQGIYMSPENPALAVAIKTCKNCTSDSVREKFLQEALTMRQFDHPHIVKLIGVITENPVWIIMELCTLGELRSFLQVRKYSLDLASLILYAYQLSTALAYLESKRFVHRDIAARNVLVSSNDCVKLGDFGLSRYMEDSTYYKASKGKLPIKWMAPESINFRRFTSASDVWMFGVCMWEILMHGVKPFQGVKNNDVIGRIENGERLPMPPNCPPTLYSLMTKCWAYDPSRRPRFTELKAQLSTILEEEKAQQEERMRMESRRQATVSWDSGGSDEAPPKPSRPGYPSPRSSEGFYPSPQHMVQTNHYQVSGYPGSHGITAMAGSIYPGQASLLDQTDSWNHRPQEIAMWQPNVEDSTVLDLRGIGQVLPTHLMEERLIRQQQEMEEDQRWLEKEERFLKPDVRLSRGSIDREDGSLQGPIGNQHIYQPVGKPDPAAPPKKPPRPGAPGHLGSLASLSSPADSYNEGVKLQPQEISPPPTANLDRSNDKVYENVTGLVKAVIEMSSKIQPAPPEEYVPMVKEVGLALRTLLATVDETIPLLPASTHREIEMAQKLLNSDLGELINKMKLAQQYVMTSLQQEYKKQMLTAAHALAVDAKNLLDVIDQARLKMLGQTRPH
# Sequence of Fibroblast growth factor 2 (Homo sapiens) (P09038 whole entry, looked up): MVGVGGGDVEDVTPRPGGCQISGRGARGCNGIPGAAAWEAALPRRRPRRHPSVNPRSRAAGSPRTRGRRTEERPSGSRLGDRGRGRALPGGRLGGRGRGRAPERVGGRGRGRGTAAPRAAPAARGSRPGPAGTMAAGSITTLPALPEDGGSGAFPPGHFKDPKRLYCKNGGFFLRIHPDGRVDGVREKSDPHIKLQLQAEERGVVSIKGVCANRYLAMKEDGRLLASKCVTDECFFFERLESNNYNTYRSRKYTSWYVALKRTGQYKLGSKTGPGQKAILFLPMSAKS
# Sequence of Torsin-1A (Homo sapiens) (O14656 whole entry, looked up): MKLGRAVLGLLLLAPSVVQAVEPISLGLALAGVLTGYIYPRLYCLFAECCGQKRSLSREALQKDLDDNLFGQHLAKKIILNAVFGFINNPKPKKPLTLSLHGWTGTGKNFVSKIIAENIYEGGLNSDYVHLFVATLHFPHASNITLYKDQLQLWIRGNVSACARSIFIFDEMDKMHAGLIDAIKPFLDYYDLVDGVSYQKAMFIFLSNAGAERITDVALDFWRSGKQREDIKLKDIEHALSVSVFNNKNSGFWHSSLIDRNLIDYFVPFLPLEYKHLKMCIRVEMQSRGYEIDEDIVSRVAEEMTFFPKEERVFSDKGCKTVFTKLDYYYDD
# Sequence of Luciferin 4-monooxygenase (Photinus pyralis) (P08659 whole entry, looked up): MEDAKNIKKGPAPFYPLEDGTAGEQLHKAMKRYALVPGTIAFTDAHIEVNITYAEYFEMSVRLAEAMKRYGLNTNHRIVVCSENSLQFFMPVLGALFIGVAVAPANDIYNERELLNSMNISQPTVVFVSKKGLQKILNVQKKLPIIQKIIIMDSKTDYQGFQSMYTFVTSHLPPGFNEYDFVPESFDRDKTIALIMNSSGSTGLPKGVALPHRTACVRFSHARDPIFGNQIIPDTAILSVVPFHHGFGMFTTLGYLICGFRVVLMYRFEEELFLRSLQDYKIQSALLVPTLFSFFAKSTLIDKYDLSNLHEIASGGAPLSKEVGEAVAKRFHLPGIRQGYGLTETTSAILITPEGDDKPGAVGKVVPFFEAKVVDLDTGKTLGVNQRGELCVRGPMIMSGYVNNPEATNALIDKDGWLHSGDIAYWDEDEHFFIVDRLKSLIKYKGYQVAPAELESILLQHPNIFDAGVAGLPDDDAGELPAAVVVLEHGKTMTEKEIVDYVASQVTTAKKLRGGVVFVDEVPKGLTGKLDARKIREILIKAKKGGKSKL
Compound,composite z-score [1],composite z-score [2],composite z-score [3],composite z-score [4],composite z-score [5],composite z-score [6],z-score [7],composite z-score (Lefty1),composite z-score [8],z-score [9],composite z-score [10],z-score [11],z-score [12],z-score [13],z-score [14],composite z-score [15],composite z-score [16],composite z-score (Torsin-1A (Homo sapiens) [17]),composite z-score (Torsin-1A (Homo sapiens) [18]),composite z-score [19]
COC(=O)[C@H](Cc1ccccc1)N1CC(/C=C/C2CC2)=C[C@H]1[C@H](O)Cc1ccccc1,-0.0173,0.921,0.437,0.667,0.582,0.526,-0.267,0.545,0.958,-0.807 (inactive),-0.0412,-2.83 (inactive),0.954 (inactive),2.1 (inactive),18.9 (active),0.626,-0.0523,0.211,0.188,0.593
COC(=O)[C@@]1(Cc2ccccc2N=[N+]=[N-])N=C(c2ccc(OCCCO)cc2)O[C@H]1c1ccccc1N=[N+]=[N-],1.08,1.14,0.909,0.605,1.27,0.933,2.85,0.119,0.767,-5.01 (inactive),0.323,-5.44 (inactive),-0.455 (inactive),1.53 (inactive),0.237 (inactive),0.169,0.221,-0.266,0.0067,0.58
CC(C)(C)N1CC=CC23O[C@@H]4C=CCCOC(=O)C4[C@H]2C(=O)N(CCO)[C@@H]3C1=O (stereo not given in full),-0.513,-0.991,-0.541,0.0853,-0.607,0.23,-0.845,-0.551,-0.0465,0.0324 (inactive),-0.323,0.297 (inactive),-0.249 (inactive),-1.44 (inactive),-0.443 (inactive),-0.485,-0.237,-0.102,-0.664,1.09
C=C(/C(=C/C[C@H](OC(=O)c1ccncc1)c1ccc(CO)o1)c1cc(C(=O)OC)ccc1OC)C(C)C,2,1.02,-0.0585,0.448,1.07,1.21,-0.432,1.14,0.433,-1.32 (inactive),-0.0222,-0.398 (inactive),-0.742 (inactive),0.621 (inactive),0.953 (inactive),-0.328,0.16,1.3,1.81,1.36
CC(C)N1C(=O)C[C@@](C(=O)NCCCN(C)C)(c2ccc([N+](=O)[O-])cc2)[C@H]1c1ccc(CO)cc1,-0.616,-0.605,-0.519,0.47,0.316,0.875,-0.488,-0.0831,-0.0539,-0.287 (inactive),-0.0942,-1.38 (inactive),0.574 (inactive),0.764 (inactive),0.0255 (inactive),-0.36,-0.157,-0.0639,0.46,0.249
C=C(/C(=C/C[C@H](OC(C)=O)c1ccccc1OCCO)c1cc(C(=O)OC)ccc1OC)C(C)C,2.68,0.278,-0.164,0.0823,0.494,0.428,-0.139,0.501,0.151,-0.475 (inactive),0.608,-3.44 (inactive),0.48 (inactive),13.6 (active),-0.556 (inactive),-1.06,0.0906,0.356,1.53,1.4
